Drawing on paper PMC7819943, “Rice protein-binding microarrays: a tool to detect cis-acting elements near promoter regions in rice”, this text covers binding signal for 47 sequences.

Whole data set: some 68,000 sequences, median “fluorescence intensity (a.u.)” near 9,100, cut for the highest 2% near 16,000. For the sample, the highest values were picked, then their nearest neighbours and some sequences at random.

Sequence of OsWRKY34 (Q0JBA9 entry or part of it): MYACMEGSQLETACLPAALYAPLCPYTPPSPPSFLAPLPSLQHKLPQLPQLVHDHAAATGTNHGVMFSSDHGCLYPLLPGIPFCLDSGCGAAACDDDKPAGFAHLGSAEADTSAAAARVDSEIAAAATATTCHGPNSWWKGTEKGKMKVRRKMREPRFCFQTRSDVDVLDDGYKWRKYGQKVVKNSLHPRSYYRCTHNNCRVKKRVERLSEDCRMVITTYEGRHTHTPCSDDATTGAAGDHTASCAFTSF

For this experiment, the target named is OsWRKY34 (Oryza sativa, UniProt Q0JBA9 1-250). As to the kind of experiment: protein-binding microarray (RPBM); PBS, 2% BSA, 51.3 ng/ul salmon testes DNA, 50 uM zinc acetate, 200 nM TF, 25 C, 1 h; high values mean tight binding. The conditions noted are these: protein: recombinant; tags: N-terminal polyhistidine and DsRed monomer fusion (pET32a); label: CyDye5-dUTP incorporated in the synthesized complementary strand; 3' TTTTT single-stranded linker to array surface; dsDNA, one strand shown. An outline of the steps:
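Polyhistidine-tagged DsRed fusions of transcription factors, joined at the N-terminus, were expressed in E. coli BL21-CodonPlus and isolated on Ni–NTA. They were incubated at 200 nM for 1 h at 25 °C on a custom Agilent array, double-stranded and BSA-blocked, in PBS with 2% BSA, salmon testes DNA and 50 µM zinc acetate. The binding signal is per-feature fluorescence intensity (arbitrary units) read on an Axon 4000B scanner after washing.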
For “CACACCTCGCCTCCTCCTCGGCTTGGATCTCGCCGCATCACGGAGTCACCTAGTGCAG”, the binding signal is 8210 fluorescence intensity (a.u.).

On to “TTGTCTCCTATCTTGTGCCGTGCCTTCTTAAACCATTGCTCGGAGTCACCTAGTGCAG”, for which the binding signal is 8610 fluorescence intensity (a.u.).

Consider “TCTCCTCCCTCGTTTCTCCTGACACGCTCTCATCCTACAACGGAGTCACCTAGTGCAG”, for which the binding signal was 8660 fluorescence intensity (a.u.).

For the sequence “CTGATTCATTATACTAGGAGGGGTGGGAGGGAGGGAGTACCGGAGTCACCTAGTGCAG”, the binding signal was 18800 fluorescence intensity (a.u.).

Consider “TGTGTTGGATCGGTTGGACGCGCTCACTCGGTTTGGTTTGCGGAGTCACCTAGTGCAG”, for which the binding signal was 9730 fluorescence intensity (a.u.).

In the case of “CCCATCACCACTCTGCCCACATCCCGGCGTCGCTTCGTGTCGGAGTCACCTAGTGCAG”, the binding signal is 9120 fluorescence intensity (a.u.).

“GGGAGGGGAGGACGGCGACGGCGGCGGCGGCGGGGTGTGGCGGAGTCACCTAGTGCAG”: the binding signal was 10800 fluorescence intensity (a.u.).

On to “TTGGTTTGGTTGCTCCTCGCGCTGTTATTGGTTGCTCCTCCGGAGTCACCTAGTGCAG”, for which the binding signal was 19900 fluorescence intensity (a.u.).

Consider “CACGCTTCGTCGTCGGATCGGGACGCCTTGCTGCCTCTGCCGGAGTCACCTAGTGCAG”, for which the binding signal was 8170 fluorescence intensity (a.u.).

“TCACGGCCCCGCCGACCTCACGTCACCTTTTGTTGCGAGTCGGAGTCACCTAGTGCAG”: the binding signal is 8110 fluorescence intensity (a.u.).

Regarding “TTGTCTCACCACTGCTTCGCATCCTCCGCCGCCGCCTCACCGGAGTCACCTAGTGCAG”, the binding signal is 11000 fluorescence intensity (a.u.).

On to “GGGGAAATTTTCACGAGGGAGAGGGAGGGGAGGGATATTTCGGAGTCACCTAGTGCAG”, for which the binding signal is 23200 fluorescence intensity (a.u.).

Take “CGTTGTCGCCACCACCACCGCCGCCGTCGCCACAACTCCGCGGAGTCACCTAGTGCAG”: the binding signal was 20500 fluorescence intensity (a.u.).

With “TGAAGCATGTGGTGGGCATTTTCGTCTTTCTCGAATTCATCGGAGTCACCTAGTGCAG”, the binding signal is 9980 fluorescence intensity (a.u.).

Turning to “GCCACTCCTGACGTCAGCGTTGACTCGGTCAAACCCATCGCGGAGTCACCTAGTGCAG”, the binding signal was 19300 fluorescence intensity (a.u.).

In the case of “TTTTTTTTCTTTCTGTTCTGTTTCTGTTGAGAAACAAAGACGGAGTCACCTAGTGCAG”, the binding signal is 8450 fluorescence intensity (a.u.).

Regarding “CTTCTTCGGATCACTCGGTTGGTTTCTTGGTTTCTTGGTTCGGAGTCACCTAGTGCAG”, the binding signal was 13000 fluorescence intensity (a.u.).

As to “CCTCATCCGCTGCTCTGCTCCCACCATTGCTGCTCTCTCTCGGAGTCACCTAGTGCAG”, the binding signal is 17700 fluorescence intensity (a.u.).

With “ATATATATATATATATATATATTTTGTCTTGAGTGGTTTGCGGAGTCACCTAGTGCAG”, the binding signal was 11700 fluorescence intensity (a.u.).

As to “CATCCAACCATCACACACAGTTAGCATATCAGTAGTCGTTCGGAGTCACCTAGTGCAG”, the binding signal is 8210 fluorescence intensity (a.u.).

Turning to “CGCCTGTCAAATCCTAGTCAGGGAATCTGTCTTCCATCTACGGAGTCACCTAGTGCAG”, the binding signal is 9100 fluorescence intensity (a.u.).

As for “TAATTACCTCTCTTTAGTTTTGGGGTATGTGTGCTTGGTTCGGAGTCACCTAGTGCAG”, the binding signal was 9680 fluorescence intensity (a.u.).

Consider “AGAGGGATGGGTGTGGGCAGCGGTGGGCGGTAAGGCACCACGGAGTCACCTAGTGCAG”, for which the binding signal is 9360 fluorescence intensity (a.u.).

Regarding “AGTGACCCTTATCTCTTCACCTATCTCTCTCCCTTCCCCTCGGAGTCACCTAGTGCAG”, the binding signal was 9580 fluorescence intensity (a.u.).

Turning to “ACTACATCCGCGCACCTGCTTTGCTCGTCGACGATTATAACGGAGTCACCTAGTGCAG”, the binding signal is 12900 fluorescence intensity (a.u.).

As to “GGTTCTCTTTTCTTTTCTTTTCTTTTCTCCTGGAGTTTTTCGGAGTCACCTAGTGCAG”, the binding signal was 9120 fluorescence intensity (a.u.).

With “CACACGCTACCCCGACTCGTCGCCTTCGCCTTGCTCGTCTCGGAGTCACCTAGTGCAG”, the binding signal is 18000 fluorescence intensity (a.u.).

Take “CAGTATCTTACTTCTCAGCTGCTCAATCATCAGCTGCCACCGGAGTCACCTAGTGCAG”: the binding signal is 9310 fluorescence intensity (a.u.).

With “TTTTCTCACATGTTTGACCATTCGTCTTATTCAAAAATTTCGGAGTCACCTAGTGCAG”, the binding signal was 9990 fluorescence intensity (a.u.).

With “TCGTTGGTGGGTAGGTGGTGGAGATGGTGGTGGCGGCGGGCGGAGTCACCTAGTGCAG”, the binding signal was 15600 fluorescence intensity (a.u.).

Regarding “GGGTTTTTTTTTTTTTTGCTGCTTTGCTTAGCACTTTTTTCGGAGTCACCTAGTGCAG”, the binding signal was 8340 fluorescence intensity (a.u.).

On to “TTAGTATAGCTGTATTCTTCCCAACTTCCTATTTTCCTCTCGGAGTCACCTAGTGCAG”, for which the binding signal is 8540 fluorescence intensity (a.u.).

Take “TCCTGTCCAGTCTCCACTCGCAAACCCTTCTCGCCGCCATCGGAGTCACCTAGTGCAG”: the binding signal is 10400 fluorescence intensity (a.u.).

“TATTAGTGTTTTATTTTCACCGGTTAATATTTTTGTTCTTCGGAGTCACCTAGTGCAG”: the binding signal was 8880 fluorescence intensity (a.u.).

As for “TCTCGCTCCTCATGCTCCTCTCCCGGCGGCGACGCTATGCCGGAGTCACCTAGTGCAG”, the binding signal was 8080 fluorescence intensity (a.u.).

As for “GCGTGTGTTCTTGTGCTGGATTGTGGAGTTCTTGATCCCTCGGAGTCACCTAGTGCAG”, the binding signal was 10000 fluorescence intensity (a.u.).

On to “CGGACCCCATACACCTCCGCCCGATTCCCGACGCAAATCCCGGAGTCACCTAGTGCAG”, for which the binding signal was 9260 fluorescence intensity (a.u.).

On to “TAGGTGTGGTGTGTGGAGAAGCGGTGGACCGACCGACGACCGGAGTCACCTAGTGCAG”, for which the binding signal was 8450 fluorescence intensity (a.u.).

For “TCTCTTCTCTTTCTCTCCTCTCTTTTTGCCGCCGCTCGAGCGGAGTCACCTAGTGCAG”, the binding signal is 8900 fluorescence intensity (a.u.).

Consider “GATTCTACTGCCCCGTTGACTAATTGTCTTCGTCAGGATCCGGAGTCACCTAGTGCAG”, for which the binding signal is 17900 fluorescence intensity (a.u.).

For the sequence “AATGTTTGGGTTCGAATTTAGTGGGTGGGTTTGGAGTTTGCGGAGTCACCTAGTGCAG”, the binding signal is 12800 fluorescence intensity (a.u.).

For “TGGGAGGAGGGAGGGAGGAGGAGGGCGGAGATAGGTGGTGCGGAGTCACCTAGTGCAG”, the binding signal is 11400 fluorescence intensity (a.u.).

As to “AACCTTTTCTTTCTTTCTTCACTTTGGTTGCGTTGCGTCTCGGAGTCACCTAGTGCAG”, the binding signal was 24200 fluorescence intensity (a.u.).

Consider “AATGTTTGACGCCGTTGACTTTTTTAAACATGTTTGACCACGGAGTCACCTAGTGCAG”, for which the binding signal was 42500 fluorescence intensity (a.u.).

Consider “ATCCCACCGTGGCGCCACCCTATTGGGCCCTACTCTTCAGCGGAGTCACCTAGTGCAG”, for which the binding signal was 8780 fluorescence intensity (a.u.).

With “CCAATCTAGCATTTAAATAGCCCATATTTGTCTAATTTCTCGGAGTCACCTAGTGCAG”, the binding signal was 8400 fluorescence intensity (a.u.).

Take “GTGGCGACTGTTATCCCTAATTTTGCGGACTTGCTCTGATCGGAGTCACCTAGTGCAG”: the binding signal was 9800 fluorescence intensity (a.u.).
